{"source": "the supplement of paper PMC8728848", "binders": {"B1": {"name": "XCL (Xerocomus chrysenteron) (protein)", "chain": "MSYSITLRVYQTNRDRGYFSIVEKTVWHFANGGTWSEANGAHTLTQGGSGTSGVLRFLSTKGERITVAVGVHNYKRWCDVVTGLKPDETALVINPQYYNNGGRDYVREKQLAEYSVTSAIGTKVEVVYTVAEGNNLEANVIFS"}}, "assay_in_all_cases": "glycan array binding signal (z-score within array); higher = stronger binding", "conditions_in_all_cases": "glycan notation: IUPAC condensed, linker removed", "key": {"[1]": {"molecular_target": "Fuc(a1-2)Gal(b1-4)GlcNAc(b1-3)[Fuc(a1-2)Gal(b1-4)GlcNAc(b1-6)]GalNAc", "summary_of_the_method": "(§1)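 Glycan array data were curated from 3228 arrays in the Consortium for Functional Glycomics database and kept only where the protein sequence was available. Glycan names were converted to IUPAC-condensed notation, and columns mapping to the same glycan were averaged. The binding signal is a within-array Z-score, averaged across arrays of the same protein sequence at different concentrations or buffers and across linkers. Negative Z-scores can be read as non-binding.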"}, "[2]": {"molecular_target": "Fuc(a1-2)[Gal(a1-3)]Gal(b1-3)GalNAc", "summary_of_the_method": "as §1"}, "[3]": {"molecular_target": "Fuc(a1-2)[Gal(a1-3)]Gal(b1-3)GlcNAc(b1-3)GalNAc", "summary_of_the_method": "as §1"}, "[4]": {"molecular_target": "Fuc(a1-2)[GalNAc(a1-3)]Gal", "summary_of_the_method": "as §1"}, "[5]": {"molecular_target": "Fuc(a1-2)[GalNAc(a1-3)]Gal(b1-3)GlcNAc(b1-3)GalNAc", "summary_of_the_method": "as §1"}, "[6]": {"molecular_target": "Fuc(a1-3)[Gal(b1-4)]GlcNAc(b1-2)Man(a1-3)[Fuc(a1-3)[Gal(b1-4)]GlcNAc(b1-2)Man(a1-6)]Man(b1-4)GlcNAc(b1-4)GlcNAc", "summary_of_the_method": "as §1"}, "[7]": {"molecular_target": "Fuc(a1-3)[Gal(b1-4)]GlcNAc(b1-3)Gal(b1-3)[Fuc(a1-4)]GlcNAc", "summary_of_the_method": "as §1"}, "[8]": {"molecular_target": "Gal(a1-3)GalNAc", "summary_of_the_method": "as §1"}, "[9]": {"molecular_target": "Gal(b1-3)GalNAc(a1-3)[Fuc(a1-2)]Gal(b1-4)GlcNAc", "summary_of_the_method": "as §1"}, "[10]": {"molecular_target": "Gal(b1-4)GlcNAc(b1-2)Man(a1-3)[Man(a1-6)]Man(b1-4)GlcNAc(b1-4)GlcNAc", "summary_of_the_method": "as §1"}, "[11]": {"molecular_target": "Gal(b1-4)GlcNAc(b1-3)[Gal(b1-4)GlcNAc(b1-6)]GalNAc", "summary_of_the_method": "as §1"}, "[12]": {"molecular_target": "Gal3S(b1-3)GalNAc", "summary_of_the_method": "as §1"}, "[13]": {"molecular_target": "Gal3S(b1-3)[Fuc(a1-4)]GlcNAc", "summary_of_the_method": "as §1"}, "[14]": {"molecular_target": "Gal6S(b1-3)GlcNAc6S", "summary_of_the_method": "as §1"}, "[15]": {"molecular_target": "Glc(b1-4)Glc", "summary_of_the_method": "as §1"}, "[16]": {"molecular_target": "GlcNAc(a1-4)Gal(b1-4)GlcNAc", "summary_of_the_method": "as §1"}, "[17]": {"molecular_target": "GlcNAc(a1-4)Gal(b1-4)GlcNAc(b1-3)Gal(b1-4)GlcNAc(b1-3)Gal(b1-4)GlcNAc", "summary_of_the_method": "as §1"}, "[18]": {"molecular_target": "GlcNAc(b1-2)Gal(b1-3)GalNAc", "summary_of_the_method": "as §1"}, "[19]": {"molecular_target": "GlcNAc(b1-2)Man(a1-3)[GlcNAc(b1-2)Man(a1-6)]Man(b1-4)GlcNAc(b1-4)GlcNAc", "summary_of_the_method": "as §1"}, "[20]": {"molecular_target": "GlcNAc(b1-2)Man(a1-3)[GlcNAc(b1-4)][GlcNAc(b1-2)Man(a1-6)]Man(b1-4)GlcNAc(b1-4)GlcNAc", "summary_of_the_method": "as §1"}, "[21]": {"molecular_target": "GlcNAc(b1-2)[GlcNAc(b1-4)]Man(a1-3)[GlcNAc(b1-4)][GlcNAc(b1-2)Man(a1-6)]Man(b1-4)GlcNAc(b1-4)GlcNAc", "summary_of_the_method": "as §1"}, "[22]": {"molecular_target": "GlcNAc(b1-2)[GlcNAc(b1-6)]Man(a1-6)[GlcNAc(b1-2)Man(a1-3)][GlcNAc(b1-4)]Man(b1-4)GlcNAc(b1-4)GlcNAc", "summary_of_the_method": "as §1"}, "[23]": {"molecular_target": "GlcNAc(b1-3)Gal", "summary_of_the_method": "as §1"}, "[24]": {"molecular_target": "GlcNAc(b1-3)Gal(b1-3)GalNAc", "summary_of_the_method": "as §1"}, "[25]": {"molecular_target": "GlcNAc(b1-3)[GlcNAc(b1-4)][GlcNAc(b1-6)]GlcNAc", "summary_of_the_method": "as §1"}, "[26]": {"molecular_target": "GlcNAc(b1-3)[GlcNAc(b1-6)]GalNAc", "summary_of_the_method": "as §1"}, "[27]": {"molecular_target": "GlcNAc(b1-4)Gal(b1-4)GlcNAc", "summary_of_the_method": "as §1"}, "[28]": {"molecular_target": "Kdn(a2-3)Gal(b1-4)Glc", "summary_of_the_method": "as §1"}, "[29]": {"molecular_target": "Neu5Ac(a2-3)Gal(b1-3)GalNAc6S", "summary_of_the_method": "as §1"}, "[30]": {"molecular_target": "Neu5Ac(a2-3)Gal(b1-4)GlcNAc(b1-2)Man(a1-3)[Neu5Ac(a2-6)Gal(b1-4)GlcNAc(b1-2)Man(a1-6)]Man(b1-4)GlcNAc(b1-4)GlcNAc", "summary_of_the_method": "as §1"}, "[31]": {"molecular_target": "Neu5Ac(a2-3)Gal(b1-4)[Fuc(a1-3)]GlcNAc", "summary_of_the_method": "as §1"}, "[32]": {"molecular_target": "Neu5Ac(a2-3)GalNAc(b1-4)GlcNAc", "summary_of_the_method": "as §1"}, "[33]": {"molecular_target": "Neu5Ac(a2-6)Gal(b1-4)GlcNAc(b1-3)Gal(b1-4)GlcNAc(b1-3)Gal(b1-4)GlcNAc", "summary_of_the_method": "as §1"}, "[34]": {"molecular_target": "Neu5Ac(a2-6)GlcNAc(b1-4)GlcNAc", "summary_of_the_method": "as §1"}, "[35]": {"molecular_target": "Neu5Ac(a2-8)Neu5Ac(a2-3)Gal(b1-4)Glc", "summary_of_the_method": "as §1"}, "[36]": {"molecular_target": "Neu5Ac(a2-8)Neu5Ac(a2-3)[GalNAc(b1-4)]Gal(b1-4)Glc", "summary_of_the_method": "as §1"}, "[37]": {"molecular_target": "Neu5Gc(a2-6)GalNAc", "summary_of_the_method": "as §1"}}, "note": "The entries come from a sample that favours the strongest signals as a whole."}
{"binder": "B1", "values": [{"measurement": "glycan array binding signal (z-score)", "setting": "[1]", "result": -0.27}, {"measurement": "glycan array binding signal (z-score)", "setting": "[2]", "result": -0.324}, {"measurement": "glycan array binding signal (z-score)", "setting": "[3]", "result": -0.303}, {"measurement": "glycan array binding signal (z-score)", "setting": "[4]", "result": -0.237}, {"measurement": "glycan array binding signal (z-score)", "setting": "[5]", "result": -0.249}, {"measurement": "glycan array binding signal (z-score)", "setting": "[6]", "result": -0.324}, {"measurement": "glycan array binding signal (z-score)", "setting": "[7]", "result": -0.31}, {"measurement": "glycan array binding signal (z-score)", "setting": "[8]", "result": -0.207}, {"measurement": "glycan array binding signal (z-score)", "setting": "[9]", "result": 3.43}, {"measurement": "glycan array binding signal (z-score)", "setting": "[10]", "result": -0.272}, {"measurement": "glycan array binding signal (z-score)", "setting": "[11]", "result": -0.282}, {"measurement": "glycan array binding signal (z-score)", "setting": "[12]", "result": 3.44}, {"measurement": "glycan array binding signal (z-score)", "setting": "[13]", "result": -0.322}, {"measurement": "glycan array binding signal (z-score)", "setting": "[14]", "result": -0.321}, {"measurement": "glycan array binding signal (z-score)", "setting": "[15]", "result": -0.304}, {"measurement": "glycan array binding signal (z-score)", "setting": "[16]", "result": 2.15}, {"measurement": "glycan array binding signal (z-score)", "setting": "[17]", "result": 5.84}, {"measurement": "glycan array binding signal (z-score)", "setting": "[18]", "result": -0.139}, {"measurement": "glycan array binding signal (z-score)", "setting": "[19]", "result": 4.71}, {"measurement": "glycan array binding signal (z-score)", "setting": "[20]", "result": 5.38}, {"measurement": "glycan array binding signal (z-score)", "setting": "[21]", "result": 4.92}, {"measurement": "glycan array binding signal (z-score)", "setting": "[22]", "result": 3.42}, {"measurement": "glycan array binding signal (z-score)", "setting": "[23]", "result": 0.225}, {"measurement": "glycan array binding signal (z-score)", "setting": "[24]", "result": 3.71}, {"measurement": "glycan array binding signal (z-score)", "setting": "[25]", "result": 0.592}, {"measurement": "glycan array binding signal (z-score)", "setting": "[26]", "result": 0.896}, {"measurement": "glycan array binding signal (z-score)", "setting": "[27]", "result": -0.303}, {"measurement": "glycan array binding signal (z-score)", "setting": "[28]", "result": -0.294}, {"measurement": "glycan array binding signal (z-score)", "setting": "[29]", "result": 3.87}, {"measurement": "glycan array binding signal (z-score)", "setting": "[30]", "result": -0.32}, {"measurement": "glycan array binding signal (z-score)", "setting": "[31]", "result": -0.3}, {"measurement": "glycan array binding signal (z-score)", "setting": "[32]", "result": -0.279}, {"measurement": "glycan array binding signal (z-score)", "setting": "[33]", "result": -0.311}, {"measurement": "glycan array binding signal (z-score)", "setting": "[34]", "result": -0.322}, {"measurement": "glycan array binding signal (z-score)", "setting": "[35]", "result": -0.311}, {"measurement": "glycan array binding signal (z-score)", "setting": "[36]", "result": -0.316}, {"measurement": "glycan array binding signal (z-score)", "setting": "[37]", "result": 0.059}]}
